Assay outcomes from PubChem.
Sm TGR inh: qHTS Assay for the Inhibitors of Schistosoma Mansoni Peroxiredoxins; AID 485364, 2010; 3% of 360,000 active; Schistosoma mansoni thioredoxin glutathione reductase (TGR), Q962Y6; Potency, µM (doses to about 114 µM), for the others: top-dose activity change, negative = inhibition, most hits filed as inhibitors; purified TGR, DTNB reduction, TNB absorbance 405 nm; also: potency is read from the fitted curve at half-maximal effect; % is scaled to controls: 0 for no effect and ±100 for the full control effect; nearly all actives have a fitted effect of over 60% in size
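TGR 20 nM + NADPH 100 uM (dispensed conc.), cpd preinc 15 min RT; start with NADPH (500 uM addition) then DTNB (15 mM addition). Kinetic TNB absorbance, 405 nm filter. Four-parameter Hill fit across titration.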
LmPK inhibitor: qHTS Assay for Inhibitors of Leishmania Mexicana Pyruvate Kinase (LmPK) | Q27686 | purified LmPK, Kinase-Glo ATP luminescence, 1 h | Potency, µM (doses to about 57.5 µM), without a hit: top-dose activity change, negative = inhibition, most hits filed as inhibitors | 0.37% of 290,000 active | AID 1721, 2009; also: potency is read from the fitted curve at half-maximal effect; % is scaled to controls: 0 for no effect and ±100 for the full control effect
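qHTS format; LmPK 0.1 nM; substrates PEP 0.5 mM and ADP 0.1 mM. One-hour room-temperature incubation, then coupled luciferase luminescence; 0.5 nM enzyme wells mark activation.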
Tb PYK inh: qHTS of Trypanosoma Brucei Inhibitors; TbPYK enzyme, Kinase-Glo Plus ATP luminescence, 45 min; Potency, µM (series often up to 76.8 µM), for the others: at the top dose activity, negative = inhibition, most hits filed as inhibitors; 0.12% of 410,000 active; AID 624173, 2012; also: potency is read from the fitted curve at half-maximal effect; % is scaled to controls: 0 for no effect and ±100 for the full control effect; nearly all actives have a fitted effect of over 50% in size
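Assay buffer: 50 mM TEA pH 7.2, 100 mM KCl, 10 mM MgCl2, 0.05% BSA, 0.01% Tween-20. Pyruvate kinase from T. brucei plus substrate met compound, then ADP (130 uM final). Luminescence was read post 45 min RT.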
Cycloheximide cs: Cycloheximide Counterscreen for Small Molecule Inhibitors of Shiga Toxin. cell reporter, cycloheximide protein synthesis inhibition counterscreen. max response, %. 12% of 300,000 active. AID 2314, 2010; in the data active = max response mostly above about 13%, no sharp cut-off; inactive = mostly below about 14%; also: read at 38.3 µM for the half of the compounds with a filed dose; 0% is about no effect
Shiga inhibitor: A qHTS for Small Molecule Inhibitors of Shiga Toxin; Vero cells, Shiga toxin protein synthesis inhibition reporter; inhibition, % at 38.7 µM; 9.2% of 290,000 active; in the data active = inhibition mostly above about 28%, no sharp cut-off; inactive = mostly below about 43%; also: 0% is about no effect
FBPA Giardia inh: qHTS Assay for Inhibitors of Fructose-1,6-bisphosphate Aldolase from Giardia Lamblia | 0.71% of 290,000 active | purified Giardia FBPA | Potency, µM (highest dose often 59.6 µM), for the others: at the highest dose activity, negative = inhibition, hits mostly inhibitors | AID 2451, 2010 | A8B2U2; also: potency is read from the fitted curve at half-maximal effect; % is scaled to controls: 0 for no effect and ±100 for the full control effect; nearly all actives have a fitted effect of over 55% in size
Target sequence (A8B2U2 whole entry, looked up): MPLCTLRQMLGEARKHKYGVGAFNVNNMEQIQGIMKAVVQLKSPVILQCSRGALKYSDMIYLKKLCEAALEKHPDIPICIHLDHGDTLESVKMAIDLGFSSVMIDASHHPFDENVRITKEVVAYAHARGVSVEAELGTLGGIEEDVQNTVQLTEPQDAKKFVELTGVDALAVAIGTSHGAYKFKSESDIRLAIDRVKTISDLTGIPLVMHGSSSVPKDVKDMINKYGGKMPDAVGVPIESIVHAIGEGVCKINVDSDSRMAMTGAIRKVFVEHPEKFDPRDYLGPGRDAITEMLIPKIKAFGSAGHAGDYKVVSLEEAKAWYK
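40 nM FBPA preincubated 10 min at RT with compound (up to 57.5 uM final), then substrate plus GAPDH/TPI/NAD/arsenate coupling and diaphorase/resazurin added. Fluorescence read after 20 min at RT, 525/598 nm.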
* = called active by the depositor; ? = inconclusive; . = no result shown; [ ] = another dose, or the depositor's remark. Many of the other results were omitted from the sample, so hits are more common in it than they were. Unless noted, calls follow the shape of the dose curve; as a rule, active = well fitted curve in the direction sought with a large enough effect; inconclusive = small, poorly fitted or top-dose-only effect, or another doubt; inactive = no such curve, though single readings can be large; an effect the other way counts as inactive or inconclusive.

SMILES	Sm TGR inh	LmPK inhibitor	Tb PYK inh	Cycloheximide cs	Shiga inhibitor	FBPA Giardia inh
C[n+]1ccccc1/C=C/c1ccc(C#N)cc1	45µM*	13%	?	-3	.	?
O=C(CN1C(=O)NC2(CCc3ccccc32)C1=O)c1ccc(F)cc1 (stereo not drawn)	2%	.	-7%	.	.	.
COc1ccccc1-c1nnc(C2CCN(C(=O)c3cccc(C)c3)CC2)o1	-1%	.	-7%	.	.	.
CCOC(=O)c1sc(=S)n(-c2ccccc2)c1NC(C)=O	45µM*	-6%	-7%	-2	5	0%
CCn1c(-c2cc(-c3ccc(OC(C)C)cc3)nc3ccccc23)n[nH]c1=S	0%	-1%	-15%	31*	44	?
O=C(CCSc1nnc(-c2ccco2)o1)Nc1ccccc1	-23%	7%	1%	-1	5	-4%
CNc1nc(Cl)nc(Nc2ccccc2)n1	6%	2%	-1%	40*	45*	-5%
CCOc1ccc(CCNc2ncnc3onc(C)c23)cc1OCC	9%	.	-2%	.	.	.
Cc1cccc(N(C)S(=O)(=O)c2nnc(NC(=O)C(C)Oc3ccccc3)s2)c1 (stereo not drawn)	?	.	-4%	.	.	.
Cc1ccc(OCc2cnc(Cl)s2)c(C)c1	-3%	-1%	4%	36*	146*	12%
O=C(CSc1nnc(COc2ccccc2Cl)o1)Nc1ccccc1	-16%	.	-6%	.	.	.
Cc1cc(/C=C2\C(=N)N3C(SCc4ccccc4)=NSC3=NC2=O)c(C)n1Cc1ccccc1	-3%	0%	-2%	-4	-13	3%
CC(C)CCCC(C)C1CC(=O)C2=C3CCC4CC(O)CCC4(C)C3CCC21C (stereo not drawn)	.	.	-9%	.	.	.
Cc1csc(NC(=O)c2ccc(S(C)(=O)=O)cc2)n1	-3%	3%	4%	40*	72*	-5%
COc1cc(NC(=O)c2nnn(CC(=O)Nc3cc(C)ccc3C)c2N)cc(OC)c1	-2%	.	0%	.	.	.
Cc1ccc(Cl)cc1N1CCN(C(=O)Cn2nc(C)n3c(cc4sccc43)c2=O)CC1	-7%	.	4%	.	.	.
Cc1ccc(C(=O)NC(=C(Cl)Cl)S(=O)(=O)c2ccc(Cl)cc2)cc1	.	7%	0%	48*	87*	3%
CCCNC(=O)c1ccccc1NC(=O)c1nsc2ccccc12	6%	.	-12%	.	.	.
COc1ccc(CCNC(=O)C2Cc3ccccc3C(=O)O2)cc1 (stereo not drawn)	-7%	-1%	3%	15	-12	10%
COC(=O)C1=C(O)/C(=C/c2cccc(OC)c2O)N=C1C	2%	25µM*	-24%	29*	47*	-12%
O=C(NCCCN1CCC(Cc2ccccc2)CC1)C1CCN(S(=O)(=O)N2CCC3(CC2)OCCO3)CC1	6%	3%	1%	35*	128	0%
O=C(Nc1nc(-c2ccccc2)cs1)c1ccc(N2CCOCC2)c([N+](=O)[O-])c1	-2%	0%	-5%	-4	-8	-6%
Nc1nn2cc(-c3ccc(Br)cc3)nc2c2ccccc12	6%	?	-4%	62*	125*	-5%
CCn1nc(C(=O)OCC(=O)N2CCc3ccccc32)c2ccccc2c1=O	20µM*	1%	-1%	-5	-5	15%
COc1cccc(OCc2ccc(Cl)cc2)c1C#N	3%	-27%	8%	44*	81*	-3%
SMILES	Sm TGR inh	LmPK inhibitor	Tb PYK inh	Cycloheximide cs	Shiga inhibitor	FBPA Giardia inh
O=C(/C=C/c1ccc([N+](=O)[O-])cc1)Nc1cccc(S(=O)(=O)NC2=NCCCCC2)c1	.	.	-3%	.	.	.
CC(C)c1ccc(N2C(=O)NC(=O)/C(=C/c3cnc(-c4ccccc4)nc3)C2=O)cc1	3.5µM*	2%	-5%	-1	14	-8%
O=C(N/N=C/C=C/c1ccccc1)C(O)c1ccccc1 (stereo not drawn)	.	.	-17%	.	.	.
O=c1c(Cl)cc(Cl)nn1-c1ccccc1	?	-3%	3%	-2	-9	4%
CCC(C)NC(=O)c1ccccc1NC(=O)CN1C(=O)c2cccc3cccc1c23 (stereo not drawn)	0%	.	-4%	.	.	.
Nc1nonc1C(=O)N/N=C/c1ccc(Br)o1	13%	-12%	-4%	39*	72*	-10%
O=[N+]([O-])c1ccc(F)cc1OCc1nc(-c2cccs2)no1	3%	-2%	-3%	41*	95*	-4%
CCN1CCOC(=O)C1CC(=O)Nc1ccc(C(C)=O)cc1 (stereo not drawn)	22µM*	.	-1%	.	.	.
CN1CCN(CCc2ccc(Cl)c(Cl)c2)CC1	.	.	.	.	.	-20%
Oc1ccc(-c2cn3c(n2)SCC3)cc1	1%	-3%	-10%	13	20	-1%
CC(C)C(=O)N1CCN(c2ccccc2NC(=O)c2ccc([N+](=O)[O-])o2)CC1	?	3%	-5%	27*	50*	8%
CC(C)[C@@H](CC(=O)N[C@@H]1CCCC[C@H]1C(=O)N[C@H](CC(=O)N[C@@H](CCC(=O)O)CC(=O)O)Cc1c[nH]c2ccccc12)NC(=O)C[C@H](Cc1ccccc1)NC(=O)[C@@H]1CCCC[C@H]1N	.	.	.	.	.	-18%
Cc1cccc(-c2noc(CN(C)C(=O)c3ccco3)n2)c1	0%	-3%	-8%	30*	154*	0%
COc1ccc(C2/C(=C(/O)c3ccccc3)C(=O)C(=O)N2C)cc1OC (stereo not drawn)	-2%	-1%	5%	14*	27*	-4%
COc1ccc(C(=O)c2sc3nc(-c4ccc(F)cc4)ccc3c2N)cc1	-5%	.	1%	.	.	.
NNc1nc(-c2ccccc2Cl)nc2sc3c(c12)CCCC3	0%	3%	3%	46*	52*	-20%
CCOC(=O)c1scc(-c2ccccc2)c1S(=O)(=O)N1CCN(c2ccc(Cl)cc2)CC1	4%	.	?	.	.	.
Cc1ccc(-c2noc(CNC(=O)c3ccc(Br)o3)n2)cc1	-1%	.	-4%	.	.	.
CCC(Sc1nnc2c3ccccc3n(CC)c2n1)C(=O)Nc1ccc(NC(C)=O)cc1 (stereo not drawn)	-1%	.	1%	.	.	.
O=C(NCc1cccnc1)c1cn(-c2ccccc2)nc1-c1ccccc1	0%	1%	3%	21*	20	6%
CC(C)(C)NC(=O)NC(=O)CSc1nnc(COc2ccccc2Cl)o1	2%	-2%	-5%	15*	40	-3%
Oc1ccccc1CNc1nc2ccccc2n1CCN1CCCCC1	3%	1%	-2%	8	13	-4%
O=C(CS(=O)(=O)c1ccccc1)c1cc2cc(F)ccc2oc1=O	-26%	0%	-15%	50*	45*	.
C#CC(C)(CC)NC(=O)Cn1nnc(-c2ccc(OCc3ccccc3F)cc2)n1 (stereo not drawn)	1%	.	5%	.	.	.
